A selection: hits, their analogues and other compounds. The true share with any hit is near 2.4%.
TDP1 inh = TDP1 (human) enzyme inhibition; Q9NUW8; recombinant TDP1, AlphaScreen DNA substrate cleavage; Potency, µM (top dose mostly 130 µM), without a hit: top-dose activity change, negative = inhibition, hits mostly inhibitors; 350,000 tested, 0.28% active; AID 485290; also: potency is read from the fitted curve at half-maximal effect; % is scaled to controls: 0 for no effect and ±100 for the full control effect; nearly all actives have a fitted effect of over 40% in size
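Enzyme-compound mixtures sat 15 min at room temperature, followed by a 5 min reaction with 15 nM final substrate and 10 min with AlphaScreen beads. Recombinant human Tdp1 was used at 1 nM final.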
POLI inh = blocks human DNA polymerase iota activity; Q9UNA4; Pol iota fluorescent replication assay, 10 min; Potency, µM (titrated, usually from 115 µM), without a hit: top-dose activity, negative = inhibition, most hits filed as inhibitors; 390,000 tested, 1% active; AID 588590; also: potency is read from the fitted curve at half-maximal effect
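Fluorescent replication assay read twice, at 0 min and 10 min after adding 50 nM (final) substrate. Enzyme (10 nM) and compounds were first incubated 15 min at room temperature; enzyme-free buffer wells were negative controls.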
Pol beta inh-1 = DNA polymerase beta (human) inhibition | P06746 | 340,000 tested, 1.3% active | Potency, µM (top dose mostly 114 µM), inactives show at the top dose activity change, negative = inhibition, hits mostly inhibitors | AID 485314 | Pol beta primer extension/strand displacement, fluorescence kinetic; also: potency is read from the fitted curve at half-maximal effect; % is scaled to controls: 0 for no effect and ±100 for the full control effect
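10 nM enzyme + cpd, 15 min RT; start with substrate 50 nM final; read 0 min and after 10 min RT. Corrected, normalized data; 4-parameter Hill curve fit.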
FEN1 inh = inhibitors of human flap endonuclease 1 | 390,000 tested, 0.35% active | Recombinant FEN1 flap cleavage, fluorescence, 15 min | P39748 | Potency, µM (titrated, usually from 114 µM), for the others: top-dose activity change, negative = inhibition, hits mostly inhibitors; also: potency is read from the fitted curve at half-maximal effect; % is scaled to controls: 0 for no effect and ±100 for the full control effect; nearly all actives have a fitted effect of over 65% in size
Target sequence (P39748 whole entry, looked up): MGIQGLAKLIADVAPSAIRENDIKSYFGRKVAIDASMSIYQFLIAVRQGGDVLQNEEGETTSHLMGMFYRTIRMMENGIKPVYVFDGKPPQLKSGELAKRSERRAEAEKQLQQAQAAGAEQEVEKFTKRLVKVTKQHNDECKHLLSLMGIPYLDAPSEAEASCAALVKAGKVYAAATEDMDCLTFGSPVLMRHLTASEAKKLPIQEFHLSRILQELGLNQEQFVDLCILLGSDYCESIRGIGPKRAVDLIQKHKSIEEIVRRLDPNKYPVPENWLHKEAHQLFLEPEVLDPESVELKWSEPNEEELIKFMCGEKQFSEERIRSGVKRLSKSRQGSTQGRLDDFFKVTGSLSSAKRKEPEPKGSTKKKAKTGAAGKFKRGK
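Potency values derive from four-parameter Hill fits of normalized qHTS data. The reaction used 10 nM FEN1 preincubated 15 min at room temperature with compound, then 50 nM DNA substrate, read at 0 and 15 min.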
Pol eta inh = blocks human DNA polymerase eta activity | Potency, µM (titrated, usually from 114 µM), inactives show at the highest dose activity change, negative = inhibition, actives largely listed as inhibitors | Q9Y253 | recombinant Pol eta, fluorescent DNA replication assay | 390,000 tested, 1.2% active; also: potency is read from the fitted curve at half-maximal effect; % is scaled to controls: 0 for no effect and ±100 for the full control effect
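Pol eta (10 nM) was preincubated with compounds for 15 min at room temperature, after which fluorescent replication substrate (50 nM final) was added to start the reaction. Fluorescence was read kinetically at 0 and 10 min.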
POLK inh = DNA polymerase kappa (human) inhibition | AID 588579 | Potency, µM (series often up to 107 µM), without a hit: at the top dose activity, negative = inhibition, most hits filed as inhibitors | 400,000 tested, 0.53% active | purified Pol kappa, fluorescent DNA synthesis assay, 10 min; also: potency is read from the fitted curve at half-maximal effect; % is scaled to controls: 0 for no effect and ±100 for the full control effect
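Here, compound and 10 nM enzyme are combined for 15 min at room temperature; adding 50 nM substrate (final) starts DNA synthesis, tracked by fluorescence at 0 and 10 min against buffer-only wells.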
Pol beta inh-2 = Human Pol beta inhibitor hit validation; AID 540280; shares compounds with Pol beta inh-1; Potency, µM, usual class: inhibitors; Pol beta primer extension/strand displacement, fluorescence kinetic; 250 tested, 87% active; calls by dose curve; also: potency is read from the fitted curve at half-maximal effect
Klenow counter = Klenow polymerase inhibition, pol beta selectivity check | Klenow exo- polymerase counter-screen, fluorescent DNA substrate | 250 tested, under 10 active | AID 540300 | activity change, negative = inhibition, % at 57.1 µM | shares compounds with Pol beta inh-1
HIV RT inh = counter-screen for DNA polymerase beta inhibitors: HIV-1 RT inhibition; shares compounds with Pol beta inh-1; HIV-1 RT polymerase activity, counter-screen; activity % (negative = inhibition, positive = activation), % at 57.1 µM; 250 tested, under 10 active
POLB inh gel = validation of human DNA polymerase beta inhibitors; inhibition, % at 10 µM; AID 540325; radiolabeled primer extension gel assay, phosphorimager; 110 tested, 91% active; shares compounds with Pol beta inh-1;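 active = inhibition at 10 µM of 30% or more; inconclusive = no clear call, values can overlap the other calls; inactive = inhibition at 10 µM under 30%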
POLI cherry-pick = Inhibitors of human DNA polymerase iota, confirmation. 1,500 tested, 77% active. AID 720496. Potency, µM, usual class: inhibitors. shares compounds with POLK inh. Pol iota primer extension, TAMRA/BHQ fluorescence; also: potency is read from the fitted curve at half-maximal effect
* marks the source's active call; other numbers are inactive results; i = inactive; ? = inconclusive; . = no result shown; [ ] = dose if it differs, or a comment. Unless noted, calls follow the shape of the dose curve; as a rule, active = well fitted curve in the direction sought with a large enough effect; inconclusive = small, poorly fitted or top-dose-only effect, or another doubt; inactive = no such curve, though single readings can be large; an effect the other way counts as inactive or inconclusive.

SMILES | TDP1 inh | POLI inh | Pol beta inh-1 | FEN1 inh | Pol eta inh | POLK inh | Pol beta inh-2 | Klenow counter | HIV RT inh | POLB inh gel | others
CNc1ccc(Br)cc(C(=O)/C=C/c2cc(OC)ccc2OC)c1=O | -10% | ? | 13µM* | ? | 14µM* | ? | 28* | 6 | -24 | 43*
Cc1cccc(C)c1NC(=O)COC(=O)c1c2c(nc3ccccc13)/C(=C\c1ccc3c(c1)OCO3)CCC2 | -2% | 193% | 0% | -3% | -25% | -14% | . | . | . | .
Nc1c(C(=O)NC2CC2)sc2nc3c(c(-c4ccco4)c12)CC/C3=C/c1ccco1 | 0% | ? | 0.63µM* | 5.6µM* | 0.71µM* | 0.71µM* | 28* | -22 | ? | 100*
COc1ccc2cc3cc(C(=O)Nc4ccc5c(c4)OCCO5)oc3nc2c1 | -5% | ? | 13µM* | -12% | 11µM* | -13% | ? | 8 | 27 | .
Cc1ccc(O)c(C(=O)c2cnn(C(=O)COc3ccc(Cl)cc3)c2)c1 | 3% | 14% | 5.6µM* | -10% | ? | -3% | 14* | -13 | 16 | .
COc1cc(NC(=O)c2cccs2)c(C(=O)OCC(=O)NCc2ccco2)cc1OC | . | ? | 13µM* | -11% | 10µM* | 79µM* | 32* | 4 | 17 | .
CC(=O)Oc1ccc(C(=O)Nc2ccc(C3(C#N)CCCC3)cc2)cc1 | . | 40µM* | 13µM* | 2% | ? | -33% | ? | -3 | 59 | .
CCCCOc1ccc(C(=O)NCC(c2ccc(Cl)cc2)N2CCOCC2)cc1 (stereo not given) | -2% | 25% | 10% | ? | -23% | 9% | . | . | . | .
CCOC(=O)N1CCC(NC(=O)Cn2ncc3ccccc32)CC1 | 1% | 26% | 10% | 4% | -5% | -4% | . | . | . | .
O=C(O)Cn1cnc2scc(-c3ccccc3)c2c1=O | 5% | 29% | -25% | 8% | -13% | 7% | . | . | . | .
O=C(Nc1cccc([N+](=O)[O-])c1)c1cc2ccccc2cc1O | 3% | 45µM* | 18µM* | 5% | ? | -27% | 28* | -8 | 27 | 98*
C#CCn1c(=NC(=O)c2cccs2)sc2cccc(OC)c21 | -6% | ? | 20µM* | -24% | ? | -12% | 32* | -9 | 43 | 77*
COC(=O)c1sccc1-c1ccc(C(=O)Nc2cccc(Cl)c2)o1 | -5% | ? | 14µM* | ? | ? | -29% | 18* | 0 | 31 | .
O=C(N/N=C/c1ccc2c(c1)OCO2)c1cccs1 | 3% | -7% | 13% | -19% | -7% | -18% | . | . | . | .
O=C(/C=C/c1ccccc1Cl)Nc1ccc2c(c1)C(=O)NC2=O | -11% | ? | 8.9µM* | -28% | ? | ? | 14* | -3 | 24 | . | POLI cherry-pick=?
CC(C)C(NC(=O)OCc1ccccc1)C(=O)OCC(=O)NCc1ccco1 (stereo not given) | -8% | ? | 20µM* | -2% | 8.9µM* | ? | ? | -20 | 8 | 84*
CC1(C)C(=O)C=C[C@]2(C)C1CC(=O)[C@]1(C)C2CC[C@@]2(C)C(c3ccoc3)OC(=O)C3O[C@@]321 (stereo not given in full) | 6% | . | . | . | . | -5%[60.1 µM] | . | . | . | .
O=C(CSc1n[nH]c(-c2ccccc2)n1)c1ccc(O)c(O)c1 | 2% | 18µM* | 16µM* | -1% | 40µM* | 25µM* | 32* | -28 | ? | 25
O=C1c2ccccc2-c2onc3c(NCCO)cc(NC4CCCCC4)c1c23 | 17% | -13% | 1% | ? | -15% | -32% | . | . | . | .
CCOc1ccccc1-n1c(SCC(=O)Nc2ccc(CC)cc2)nc2n[nH]c(C)c2c1=N | 6% | 17% | 0% | 2% | -7% | -3% | . | . | . | .
CCc1ccc(/C=C2/SC(=S)N(CCC(=O)Nc3ccc(C(=O)O)cc3)C2=O)cc1 | ? | . | 0% | . | . | . | . | . | . | .
CC(C)CN(C(=O)COC(=O)c1cc2c(s1)CCC2)C1CCS(=O)(=O)C1 (stereo not given) | 13µM* | 20µM* | 13µM* | ? | 3.5µM* | 40µM* | 22* | 9 | 7 | .
CC(C)n1c(=S)[nH]c2scc(-c3cccs3)c2c1=O | 5% | 20µM* | 7.9µM* | -7% | 18µM* | ? | 22* | 4 | 10 | 98*
O=C(C[n+]1ccccc1Cl)c1ccccc1 | . | 37% | . | -13% | . | -14% | . | . | . | .
Cc1c(Cc2ccccc2)c(=O)oc2c(O)c(O)ccc12 | 10% | 8.9µM* | 13µM* | ? | ? | ? | 5* | -27 | 40 | .
SMILES | TDP1 inh | POLI inh | Pol beta inh-1 | FEN1 inh | Pol eta inh | POLK inh | Pol beta inh-2 | Klenow counter | HIV RT inh | POLB inh gel | others
N[C@H](C(=O)O)[C@H](Cc1ccccc1)C(=O)O | . | . | . | . | . | 7%[60.1 µM] | . | . | . | .
CNc1nc(N2CCCN(C)CC2)nc2cc(OC)c(OC)cc12 | . | ? | . | ? | . | -23% | . | . | . | .
CC(C)CN(C(=O)COC(=O)c1ccc(-c2ccccc2)cc1)C1CCS(=O)(=O)C1 (stereo not given) | -1% | 148% | ? | -8% | -1% | 2% | . | . | . | .
CCN1C(C)=C(C(=O)OC)C(c2ccccc2)N2C(=O)[C@@]3(C(=O)OC)O[C@@]12C1C(=O)N(c2ccccc2)C(=O)C13 (stereo not given in full) | 6%[21 µM] | . | . | . | . | . | . | . | . | .
O=C(Nc1nc(-c2cc3ccccc3oc2=O)cs1)c1ccco1 | -6% | -12% | 8.9µM* | -29% | ? | -9% | 20* | -20 | 43 | 41* | POLI cherry-pick=?
Cn1c(SCC(=O)Nc2ccc3nc(SCC(=O)N4CCCC4)sc3c2)nnc1-c1ccc(N)cc1 | 35µM* | 5.6µM* | 7.9µM* | -33% | ? | 50µM* | 7.1* | 5 | 8 | .

Screening data as filed in PubChem.
